# Reference: PubChem BioAssay (EPA / NIEHS)
# Results filed as inconclusive are left out. Active and inactive are the calls of the source. Rule for the calls, unless noted: active = hit-call score of the fitted dose curve at least 0.9, where 1 is the maximum; inactive = score below 0.9.
# Key:
# [1] = biological target: PGR (gene 5241) (UniProt P06401); assay: TOX21_PR_BLA_Followup_Antagonist_ratio: Tox21 HEK293 Progesterone Receptor (PR) Antagonism Beta-lactamase Follow-Up Assay, Ratio (AID 2283934; active = hit-call score of the fitted dose curve at least 0.9, where 1 is the maximum)
# PGR (gene 5241), sequence (P06401 whole entry, looked up, the tested form may be a part): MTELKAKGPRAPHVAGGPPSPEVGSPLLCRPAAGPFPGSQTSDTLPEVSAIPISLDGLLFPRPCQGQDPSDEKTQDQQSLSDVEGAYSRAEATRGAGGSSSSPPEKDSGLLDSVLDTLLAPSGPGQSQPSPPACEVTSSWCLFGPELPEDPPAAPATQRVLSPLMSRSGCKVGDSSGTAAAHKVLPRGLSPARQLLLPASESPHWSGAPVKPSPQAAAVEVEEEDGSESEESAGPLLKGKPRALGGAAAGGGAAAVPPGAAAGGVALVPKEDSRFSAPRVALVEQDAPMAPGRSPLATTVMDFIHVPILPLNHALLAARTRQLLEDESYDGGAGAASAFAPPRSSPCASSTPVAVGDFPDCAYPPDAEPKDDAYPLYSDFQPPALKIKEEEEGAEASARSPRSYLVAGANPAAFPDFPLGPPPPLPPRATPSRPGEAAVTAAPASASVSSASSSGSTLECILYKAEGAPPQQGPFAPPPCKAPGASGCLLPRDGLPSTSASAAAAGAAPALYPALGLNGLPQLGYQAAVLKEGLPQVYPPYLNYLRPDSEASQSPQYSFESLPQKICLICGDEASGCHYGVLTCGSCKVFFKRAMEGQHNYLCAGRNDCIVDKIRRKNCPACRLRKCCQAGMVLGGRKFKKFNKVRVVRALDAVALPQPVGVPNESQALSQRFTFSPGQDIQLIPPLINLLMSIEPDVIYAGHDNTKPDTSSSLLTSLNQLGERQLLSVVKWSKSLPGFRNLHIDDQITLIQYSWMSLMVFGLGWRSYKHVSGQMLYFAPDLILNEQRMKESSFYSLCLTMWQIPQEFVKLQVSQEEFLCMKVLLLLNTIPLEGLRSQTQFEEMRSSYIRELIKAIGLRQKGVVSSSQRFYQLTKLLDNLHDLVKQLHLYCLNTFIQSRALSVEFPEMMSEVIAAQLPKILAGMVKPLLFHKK
# In short: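 Read-out: blue/green beta-lactamase FRET ratio (cleaved ch2 over uncleaved ch1), fitted relative to DMSO baseline. Cells: PR-UAS-bla HEK293T, GAL4-UAS reporter, stimulated with 1 nM R5020 final; 16 hr compound exposure, 37C.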
# [2] = biological target: PGR (gene 5241) (UniProt P06401); assay: TOX21_PR_BLA_Followup_Agonist_ratio: Tox21 HEK293 Progesterone Receptor (PR) Agonism Beta-lactamase Follow-Up Assay, Ratio (AID 2283933; active = hit-call score of the fitted dose curve at least 0.9, where 1 is the maximum)
# In short: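 Read-out: ratio of cleaved (ch2) to uncleaved (ch1) beta-lactamase substrate fluorescence, gain-of-signal relative to DMSO baseline. Cells: PR-UAS-bla HEK293T, 2% charcoal-stripped FBS; compound exposure 16 hr, 37C; substrate 2 hr, RT.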
# [3] = CEETOX_H295R_OHPREG_noMTC: CeeTox H295R High-throughput Steroidogenesis Assay for OH-Pregnenolone (OHPREG), maximum tolerated concentration (MTC) filtered results only (AID 2283912); conditions: actives raise or lower the signal
# In short: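 Readout is HPLC-MS/MS quantification of 17alpha-hydroxypregnenolone released by forskolin-stimulated H295R cells over 48 h of chemical exposure, DMSO as baseline.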
# [4] = CEETOX_H295R_OHPROG_noMTC: CeeTox H295R High-throughput Steroidogenesis Assay for OH-Progesterone (OHPROG), maximum tolerated concentration (MTC) filtered results only (AID 2283914); conditions: actives raise or lower the signal
# In short: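 Analysis uses all tested concentrations, without maximum-tolerated-concentration screening by MTT. H295R cells, forskolin-primed (10 uM, 48 h), receive chemical for 48 h; hormone in medium measured by HPLC-MS/MS, with bidirectional curve fitting against DMSO.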
# [5] = CEETOX_H295R_ANDR_noMTC: CeeTox H295R High-throughput Steroidogenesis Assay for Androstenedione (ANDR), maximum tolerated concentration (MTC) filtered results only (AID 2283915); conditions: actives raise or lower the signal
# In short: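 Androstenedione secreted into medium was measured by LC-MS/MS after MTBE extraction. Human adrenal H295R cells received 10 uM forskolin for 48 h before 48 h chemical exposure (0.1% DMSO). Gain or loss fitted against DMSO, including concentrations above the MTT-derived MTC.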
# [6] = CEETOX_H295R_CORTISOL_noMTC: CeeTox H295R High-throughput Steroidogenesis Assay for Cortisol, maximum tolerated concentration (MTC) filtered results only (AID 2283916); conditions: actives raise or lower the signal
# In short: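 H295R adrenal cells were pre-stimulated 48 h with 10 uM forskolin, then exposed 48 h to test chemical in 0.1% DMSO. Medium cortisol was measured by MTBE extraction and HPLC-MS/MS; bidirectional fit versus DMSO, concentrations not MTC-filtered.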
# [7] = CEETOX_H295R_CORTIC_noMTC: CeeTox H295R High-throughput Steroidogenesis Assay for Corticosterone (CORTIC), maximum tolerated concentration (MTC) filtered results only (AID 2283917); conditions: actives raise or lower the signal
# In short: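 Forskolin-stimulated (10 uM, 48 h) H295R cells are dosed 48 h with chemical in DMSO (0.1% final); corticosterone change is quantified by HPLC-MS/MS and fitted bidirectionally against DMSO, unfiltered for MTT-derived MTC.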
# [8] = CEETOX_H295R_DOC_noMTC: CeeTox H295R High-throughput Steroidogenesis Assay for DOC, maximum tolerated concentration (MTC) filtered results only (AID 2283918); conditions: actives raise or lower the signal
# In short: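 H295R cells prestimulated 48 h with 10 uM forskolin, then exposed 48 h to test chemical (0.1% DMSO final). Medium 11-deoxycorticosterone extracted with MTBE, quantified by HPLC-MS/MS; bidirectional fit versus DMSO, concentrations not MTC-filtered.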
# [9] = CEETOX_H295R_PROG_noMTC: CeeTox H295R High-throughput Steroidogenesis Assay for Progesterone (PROG), maximum tolerated concentration (MTC) filtered results only (AID 2283920); conditions: actives raise or lower the signal
# In short: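 Progesterone synthesis in the human adrenal line H295R is measured by HPLC-MS/MS after 48 h chemical exposure following 48 h forskolin (10 uM) stimulation. Activity in either direction is fitted relative to DMSO.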
# [10] = CEETOX_H295R_TESTO_noMTC: CeeTox H295R High-throughput Steroidogenesis Assay for Testosterone (TESTO), maximum tolerated concentration (MTC) filtered results only (AID 2283924); conditions: actives raise or lower the signal
# In short: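 Medium testosterone, measured by HPLC-MS/MS after liquid-liquid extraction, was fitted in both directions relative to DMSO without MTC filtering. Adrenal H295R cells received 48 h chemical exposure (0.1% DMSO final) after 48 h forskolin (10 uM) prestimulation; viability by MTT.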
smiles,measurement,setting,value
CCCSP(=S)(OCC)Oc1ccc(Cl)cc1Cl (stereo not given),AC50,[1],22.6 µM (active)
CCOP(=S)(OCC)Oc1ccc(Cl)cc1Cl,AC50,[1],33.2 µM (active)
Cc1ccccc1OP(=O)(Oc1ccccc1C)Oc1ccccc1C,outcome,[2],inactive
same,AC50,[1],39.9 µM (active)
O=S(=O)(c1ccc(Cl)cc1)c1cc(Cl)c(Cl)cc1Cl,AC50,[1],27.3 µM (active)
CCCSP(=S)(OCC)Oc1ccc(SC)cc1 (stereo not given),outcome,[1],inactive
O=[N+]([O-])c1ccc(Nc2ccccc2)cc1,AC50,[1],11.4 µM (active)
Nc1ccc(-c2ccccc2)cc1,AC50,[1],22.3 µM (active)
CC(C)CC(C)(c1ccc(O)cc1)c1ccc(O)cc1,outcome,[2],inactive
same,AC50,[1],12.7 µM (active)
CC(C)(C1CCC(O)CC1)C1CCC(O)CC1 (stereo not given),outcome,[1],inactive
O=S(=O)(Oc1ccc(Cl)cc1)c1ccc(Cl)cc1,outcome,[1],inactive
CC(O)(CS(=O)(=O)c1ccc(F)cc1)C(=O)Nc1ccc(C#N)c(C(F)(F)F)c1 (stereo not given),AC50,[1],5.64 µM (active)
c1cc[c]([Sb]([c]2ccccc2)[c]2ccccc2)cc1,AC50,[3],50 µM (active)
same,AC50,[4],1.53 µM (active)
same,AC50,[5],27.8 µM (active)
same,AC50,[6],11.3 µM (active)
same,AC50,[7],8.85 µM (active)
same,outcome,[8],inactive
same,AC50,[9],10.8 µM (active)
same,outcome,[10],inactive
Cc1cc(Cl)ccc1N,outcome,[3],inactive
same,AC50,[4],25.5 µM (active)
same,outcome,[6],inactive
same,outcome,[7],inactive
same,outcome,[8],inactive
same,AC50,[9],24.1 µM (active)
OC(c1ccc(Cl)cc1)(c1ccc(Cl)cc1)c1cccnc1,outcome,[2],inactive
same,AC50,[1],29.3 µM (active)
OC[P+](CO)(CO)CO,AC50,[3],6.42 µM (active)
same,AC50,[4],3.48 µM (active)
same,AC50,[6],4.63 µM (active)
same,AC50,[7],3.54 µM (active)
same,AC50,[8],12.3 µM (active)
same,AC50,[9],2.5 µM (active)
